Screens deposited in PubChem by several laboratories.
APOBEC3G inh: APOBEC3G (human) deaminase inhibition | Q9HC16 | recombinant A3G, ssDNA deamination FAM/TAMRA fluorescence | inhibition, % at 20 µM | 330,000 tested, 0.28% active | AID 493012;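 active means inhibition of at least 40% at 20 µM, with no more than 30% in the related APOBEC3A deaminase screen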;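 further: plate controls were DMSO wells with A3G for no effect and wells lacking A3G enzyme for full effect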
Target sequence (Q9HC16 whole entry, looked up): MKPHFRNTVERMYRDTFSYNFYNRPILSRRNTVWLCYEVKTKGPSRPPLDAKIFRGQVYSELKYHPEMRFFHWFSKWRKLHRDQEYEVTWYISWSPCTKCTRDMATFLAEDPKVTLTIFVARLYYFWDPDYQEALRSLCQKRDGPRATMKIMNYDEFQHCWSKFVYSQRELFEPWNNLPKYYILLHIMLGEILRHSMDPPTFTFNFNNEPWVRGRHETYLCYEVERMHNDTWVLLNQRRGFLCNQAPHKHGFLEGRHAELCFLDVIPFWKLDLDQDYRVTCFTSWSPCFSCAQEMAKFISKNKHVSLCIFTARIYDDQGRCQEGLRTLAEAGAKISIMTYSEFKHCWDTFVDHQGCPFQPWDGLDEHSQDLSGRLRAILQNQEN
beta cell repl: inducers of beta-cell replication in MIN6 cells; 330,000 tested, 0.29% active; proliferation, % at 10 µM; MIN6 cells proliferation, ATPlite luminescence, 48 h; cells starved in 0.2% serum; 100% = growth in 10% serum;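 active means compounds whose signal lies at least 3.5 SD above the mean of all wells on their plate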;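 further: 0% = DMSO-treated cells in low-serum medium and 100% = 10% serum control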
A3A deaminase: blocks human APOBEC3A ssDNA deamination; P31941; recombinant A3A, FAM/TAMRA ssDNA deamination fluorescence; AID 493011; inhibition, % at 20 µM; 330,000 tested, 0.41% active;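 active means at least 40% inhibition at 20 µM here, with at most 30% in a related deaminase screen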;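 further: plate controls were A3A with DMSO for no effect and wells lacking A3A enzyme for full effect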
Target sequence (P31941 whole entry, looked up): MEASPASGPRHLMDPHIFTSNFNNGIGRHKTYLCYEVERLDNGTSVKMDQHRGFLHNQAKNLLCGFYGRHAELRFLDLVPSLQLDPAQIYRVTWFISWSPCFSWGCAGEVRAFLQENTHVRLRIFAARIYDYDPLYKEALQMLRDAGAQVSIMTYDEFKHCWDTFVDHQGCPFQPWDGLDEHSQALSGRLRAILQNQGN
NRP1-CendR mod: modulators of CendR peptide binding to human neuropilin-1; FAM-RPARPAR peptide binding to NRP-1, fluorescence polarization; 360,000 tested, 0.85% active; inhibition, % at 25 µM; O14786; AID 602438;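 active means inhibition or corrected inhibition above about 18%, plus a signal ratio from 0.5 to 1.5, limit read from the data, passing the limit was not always enough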
VLA-4 inh: inhibition in a human VLA-4 binding assay; P13612; VLA-4 expressing cells, ligand binding flow cytometry; inhibition, % (about 7 µM as worked out from the volumes in the protocol); 330,000 tested, 0.2% active; AID 2557; in the data active means inhibition above about 50%
Active calls of the source: *; / = not tested or not shown. An excerpt weighted towards active compounds, which were near 1.8% of everything screened.

SMILES	APOBEC3G inh	beta cell repl	A3A deaminase	NRP1-CendR mod	VLA-4 inh
Cc1ccc(CSCC2Nc3ccc(C(=O)N4CCN(c5cccc(C)c5)C(C)C4)cc3NC2=O)cc1 (centres undefined)	45.8*	-7.1	-22.5	/	-36.0
COc1ccc(/C=C/C(=O)Nc2cc(S(=O)(=O)N3CCCCC3)ccc2N2CCCCC2)cc1OC	-10.3	-0.2	-2.1	-19.6	-4.6
Cc1occc1C(=O)Nc1ccccc1C(=O)O	-5.8	-1.0	5.8	-1.1	15.7
COc1ccc(S(=O)(=O)C(C#N)c2nc3ccccc3nc2N2CCCCC2)cc1 (centres undefined)	41.2*	-3.5	-1.2	-9.1	-11.7
CCOc1ccc(OCCN2CCCCC2)cc1	-2.8	-2.5	1.1	-16.5	4.2
NS(=O)(=O)c1ccc(CCNC(=O)c2ccc(OCC3CCCO3)cc2)cc1 (centres undefined)	-0.6	0.5	-2.1	6.1	2.5
O=C(O)C1=C[C@@H](c2ccc(C(F)(F)F)cc2)C[C@@H](OCCCCO)O1	-4.8	-4.0	-2.4	27.5*	/
C[C@@]12CCC3[C@@](CCC4[C@@]3(C)CCC[C@@]4(C)C(=O)Nc3ccc(Cl)cc3)(CC1=O)C2 (some centres undefined)	-10.0	-5.7	-2.4	26.5*	13.9
O=S(=O)(Nc1ccc(Cl)cc1NS(=O)(=O)c1ccccc1)c1ccccc1	/	/	/	17.2*	/
Cc1ccc(NC(=O)C2CCCN2C(=O)NC2CCCCC2)cc1C (centres undefined)	-5.1	-0.1	0.6	27.6*	1.7
O=C(COC(=O)c1nsc(Cl)c1Cl)NC1CCCC1	-4.7	1.0	-2.3	1.6	15.5
Cc1cc(CN2CCC(n3nccc3NC(=O)c3ccccc3C)CC2)n[nH]1	-3.9	-0.8	-1.6	-0.3	4.4
COC(=O)c1ccccc1NS(=O)(=O)c1ccc(NC(C)=O)cc1	2.1	-3.2	2.7	35.1*	-2.5
O=C(O)CCN1C(=O)c2ccc(NC(=O)c3ccco3)cc2C1=O	-7.4	4.6	-3.0	21.0*	10.2
CC(CSc1n[nH]c(=S)s1)c1ccccc1 (centres undefined)	/	/	/	7.7	/
O=C(NCCc1ccccc1)C(c1ccc(F)cc1)N(C(=O)c1csnn1)C1CC1 (centres undefined)	-2.4	0.0	-1.1	5.5	-2.5
CCc1nc(CN(C)C(=O)C2CCC(=O)N(Cc3cccc(F)c3)C2)no1 (centres undefined)	17.6	-6.9	0.8	-4.0	13.7
CCCCOc1ccc(C(=O)Nc2ccc(C)cc2[N+](=O)[O-])cc1	0.8	0.0	4.4	7.9	-8.6
C=CCC(C#Cc1ccc(C)cc1)N(CC)CC (centres undefined)	0.0	-3.0	-1.8	28.7*	25.9
Cc1ccc(NS(=O)(=O)c2ccc(C)c(NC(=O)c3ccc(S(=O)(=O)N4CCCCCC4)cc3)c2)c(C)c1	/	/	/	-2.6	/
CCCOc1c(OC)cccc1C1CC(=O)Nc2cc3c(cc21)OCO3 (centres undefined)	-3.8	-2.6	4.5	1.9	1.7
COc1ccc(S(=O)(=O)N2CCN(Cc3cc(=O)n4ccccc4n3)CC2)cc1	7.4	-0.2	5.8	-3.5	-11.7
COc1cc(C2C3=C(COC3=O)Oc3cc4c(cc32)OCO4)cc(OC)c1OC(C)=O (centres undefined)	/	/	/	-11.2	/
Cc1ccc2nc(NCCc3ccccc3)c3nncn3c2c1	-9.5	4.2	-1.8	-4.0	/
COC(=O)[C@@H]1C[C@@]2(O)[C@H](O)[C@H](O)[C@H](O)C[C@H]2N1Cc1ccc(C(F)(F)F)cc1	-5.7	-0.2	-2.6	26.6*	-5.8
SMILES	APOBEC3G inh	beta cell repl	A3A deaminase	NRP1-CendR mod	VLA-4 inh
CCN(CC)c1ccc2cc(NC(=O)CCC(=O)O)c(=O)oc2c1	-4.1	-2.5	-6.7	50.0*	12.8
CC(C)CC(NS(=O)(=O)c1ccccc1)C(=O)O (centres undefined)	-2.8	1.6	0.9	14.4	5.2
O=C(C(=O)N1CCN(c2cccc(Cl)c2)CC1)c1cn(CC(=O)N2CCOCC2)c2ccccc12	-5.5	-0.6	-0.2	31.7*	6.1
O=C(NCC1CCCCC1)c1ccc(F)c(S(=O)(=O)N2CCOCC2)c1	-5.8	-1.2	0.0	20.9*	-7.7
O=C(NCC1CCCCC1)c1ccc(Cl)c(S(=O)(=O)N2CCOCC2)c1	-3.6	-5.2	2.4	6.1	0.0
Cc1nn(-c2ccccc2)c(C)c1/C=N\N1CCN(c2ccc(Cl)cc2)CC1	-8.0	-2.2	-9.4	25.1*	0.1
O=C(O)c1ccccc1SCC(=O)N1CCCCC1	-4.9	-0.3	0.2	27.6*	11.7
COc1ccc(-c2noc(CCC(=O)NCCCN3CCC(Cc4ccccc4)CC3)n2)cc1	-2.6	-3.7	-1.4	-2.7	16.5
CC(=O)c1cn(CC(=O)Nc2ccccc2C)c2ccccc12	-2.9	-1.0	-3.1	-0.3	13.4
CC1CCCC(C)N1C(=O)COC(=O)c1ccc(F)c(S(=O)(=O)N2CCOCC2)c1 (centres undefined)	-2.3	0.7	2.5	22.6*	7.1
COc1ccc(C=O)c(-c2c(CCO)sc3ccccc23)c1	/	/	/	-7.7	/
O=S(=O)(c1ccc(F)cc1)N1CCN(CC2CC3C=CC2C3)CC1 (centres undefined)	-7.7	-1.9	-2.1	7.5	28.8
O=C(CCNC(=O)c1ccc([N+](=O)[O-])cc1)Nc1ccccc1N1CCCCC1	-4.6	-4.5	0.1	-7.8	5.2
CC1(C(=O)NCC2CC2)Cc2c(-c3cccc(C(F)(F)F)c3)ccnc2O1 (centres undefined)	/	/	/	34.6*	/
Cc1ccc(S(=O)(=O)N(CCC(=O)Nc2ccc(OC(F)(F)F)cc2)c2ccccc2)cc1	0.7	-5.5	4.2	39.6*	30.5
CC(C)(C)n1cnc2cc(NS(=O)(=O)c3ccccc3)ccc21	-4.7	-2.7	3.1	22.9*	-3.8
O=C(NCC(=O)N1CCC(Cc2ccccc2)CC1)c1ccccc1F	/	/	/	32.3*	/
O=c1c2cc([N+](=O)[O-])ccc2sn1-c1ccccc1	/	/	/	-2.7	/
CC(=O)c1cn(CC(=O)Nc2c(C)cccc2C)c2ccccc12	-1.1	-3.7	-4.2	0.5	5.5
O=C(CSc1nnc(-c2cccs2)n1C1CC1)NCC1CCCO1 (centres undefined)	-5.4	-2.8	3.3	7.4	8.9
CC(=O)Nc1ccc(-c2ccnc3c2CC(C)(C(=O)NCCc2ccccc2)O3)cc1 (centres undefined)	/	/	/	-22.1	/
CC(=O)c1ccc(NC(=O)COC(=O)Cn2cnc3ccccc32)cc1	-4.4	3.0	-2.8	4.9	4.4
CN1CCN(CC(=O)c2ccccc2F)CC1	0.1	3.8	0.2	17.3*	-0.3
